Measurements published in PubChem BioAssay (NCATS).
Where “and” joins values, the source holds several entries; their conditions need not be identical. Equal entries are not always repeated. Records with an inconclusive call do not appear. Unmarked numbers belong to inactive results. Calls follow the shape of the dose curve; as a rule, active = well fitted inhibition curve with a large enough effect in the signal ratio, with a control signal flat (not every such curve was filed as active); inconclusive = small, poorly fitted or top-dose-only effect, or effect the other way, or a change in a side signal; inactive = no such curve, though single readings can be large or run the other way; the % refers to the signal ratio.

What follows are compounds tested against Retinoic acid receptor RXR-alpha (Homo sapiens) (UniProt P19793) (assay: qHTS assay for small molecule antagonists of retinoid X receptor alpha signaling (AID 588546)). Settings: HEK293T RXRa-UAS-bla, beta-lactamase ratio, antagonist mode.
Description: NIH Chemical Genomics Center [NCGC] U.S. Environmental Protection Agency [EPA] National Institutes of Environmental Health Sciences [NIEHS] National Toxicology Program [NTP] NCGC Assay Overview The Retinoid X receptor (RXR), a nuclear hormone receptor is expressed in liver, spleen, placenta, epidermis, central nervous system. These receptors are able to form homo and heterodimers with other nuclear receptors and due to this heterodimerizing ability, RXR functions as master regulators producing diverse physiological effects. Three subtypes of RXR exist; alpha, beta and gamma. Retinoid X receptor alpha (RXR-alpha) has potential roles in metabolic signaling pathways, skin alopecia, dermal cysts, cardiac development, insulin sensitization etc. Therefore screening environmental chemicals on RXR-alpha signaling can be used for the studies focused on such therapeutic applications.
NCGC Assay Protocol Summary Using a beta-lactamase reporter-gene under control of Retinoid X receptor--alpha (RXR-alpha) response element, a cell-based assay [GeneBLAzer (RXR-alpha -UAS-bla assay developed by Invitrogen] was used to measure RXR-alpha ligands signaling. GeneBLAzer RXR-alpha -UAS-bla HEK293T cells were used with assay medium containing 2% charcoal-stripped FBS. The assay was performed in clear bottom black Greiner 1536-well plates. Library compounds were measured for their ability to inhibit the reporter gene activity. Compounds were screened in a titration series in 1536-well format. The fluorescence intensity (405 nm excitation, 460/530 nm emission) was measured using an EnVision plate reader. Data was normalized relative to 9-cis-retinoic acid control (500 nM, 100%), and DMSO only wells (basal, 0%). Concentration-response titration points for each compound were fitted to the Hill equation yielding concentrations of half-maximal inhibition (IC50) and maximal response (efficacy) values. qHTS protocol for RXR-alpha beta-lactamase assay in antagonist mode [Step] [Parameter] [Value] [Description] 1. Reagent; 5 uL; 2500 cells/well 2. Incubation; 37 C for 4 hrs 3. Compounds; 23 nL; 0.59 nM to 92 uM 4. Controls (DMSO); 23 nL 5. Agonist (Stimulator); 1uL; 9-cis-retinoic acid at 500 nM and 100 nM final concentrations 6. Incubation; 37 C for 18 hrs 7. Detection reagent; 1 uL of CCF4-dye 8. Incubation; RT for 2 hrs 9. Detection; Fluorescence; Envision plate reader
% is scaled to controls: 0 for no effect and ±100 for the full control effect.

Retinoic acid receptor RXR-alpha (Homo sapiens), sequence (P19793 whole entry, looked up): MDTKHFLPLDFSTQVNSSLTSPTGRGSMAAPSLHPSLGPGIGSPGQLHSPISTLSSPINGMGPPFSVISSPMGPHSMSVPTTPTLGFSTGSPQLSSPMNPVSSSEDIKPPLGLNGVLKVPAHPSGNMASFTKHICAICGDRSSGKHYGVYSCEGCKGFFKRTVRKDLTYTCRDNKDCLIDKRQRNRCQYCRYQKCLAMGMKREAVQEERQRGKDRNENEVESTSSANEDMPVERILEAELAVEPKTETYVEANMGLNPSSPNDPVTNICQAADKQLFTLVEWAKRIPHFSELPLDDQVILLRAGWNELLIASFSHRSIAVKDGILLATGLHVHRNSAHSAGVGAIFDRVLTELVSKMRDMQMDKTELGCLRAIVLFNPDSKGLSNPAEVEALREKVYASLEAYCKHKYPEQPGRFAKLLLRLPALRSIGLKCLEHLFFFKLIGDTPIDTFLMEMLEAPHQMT

SMILES | max response
ClC(Cl)=C(Cl)Cl | 2.53% and 3.68%
CCN(CC)c1ccccc1 | 4.5%
CCOP(=S)(OCC)Oc1ccc([N+](=O)[O-])cc1 | 10.9% and -20.1%
c1ccc2c(c1)CCCC2 | 7.45%
O=C(O)COc1ccc(Cl)cc1Cl | -3.05% [middle of 4 runs]
N#Cc1c(Cl)cccc1Cl | 2.12%
O=C(O)C1C2CCC(O2)C1C(=O)O (stereo not given) | -26.2%
ClC1=C(Cl)C2(Cl)C3C(Cl)C=CC3C1(Cl)C2(Cl)Cl (stereo not given) | -17.9%
Nc1ccccc1Cl | 23.6%
[O-][Br+2]([O-])O | 9.17% and 7.78%
Cc1ccc2ccccc2c1 | -9.3%
COP(=S)(OC)Oc1ccc([N+](=O)[O-])cc1 | -10.1% and -10.7%
CC(C)N1C(=O)c2ccccc2NS1(=O)=O | 0.0964%
COC1=CC(=O)O[C@@H](/C=C/c2ccc3c(c2)OCO3)C1 | -29.4%
C=CCOC(C)=O | 2.59%
CNC(=O)Oc1cccc2c1OC(C)(C)O2 | -16.4%
CCCC(=O)Cl | 15.7%
CC(C)Nc1nc(Cl)nc(NC(C)C)n1 | -2.39%
C=CCc1ccc(OC)cc1 | 6.28%
Cc1ccccc1N | 13.9%

SMILES | max response
O=C=NC1CCCCC1 | 12.3% and -18.1%
NC(=S)Nc1ccccc1 | 6.2% and -12.5% and -20.4%
Cc1cccc(C#N)c1 | 20.5%
C[N+](C)(C)Cc1ccccc1 | 9.55% and -19%
Cc1ccc([N+](=O)[O-])cc1C | 17.5% and -26.4%
CC(=O)[O-].CC(=O)[O-].O.O.O.[Pb+2] | 27.2% and 0.247%
c1nc[nH]n1 | 5.33%
ClCBr | -1.21%
CC(C)(C)OOC(C)(C)C | 11.6%
C/C=C/c1ccc2c(c1)OCO2 | -0.653%
O=NN(CCO)CCO | 16.4%
O=[N+]([O-])c1cccc2ccccc12 | 5.1% and -1.16%
O=[N+]([O-])c1ccc(Cl)c(Cl)c1 | 7.29%
O=C(Cl)/C=C/C(=O)Cl | -3.28%
C[C@H]1CCCC(=O)CCC/C=C/c2cc(O)cc(O)c2C(=O)O1 | -20.8%
CN=C=S | 0.0175% and -8.56%
COC(=O)NC(=S)Nc1ccccc1NC(=S)NC(=O)OC | -8.67% and 3.08%
CNC(=O)Oc1ccccc1OC(C)C | -31.5%
CC(O)CCl (stereo not given) | -5.06% and 5.36%
CC(C)OC(=O)Nc1cccc(Cl)c1 | 4.34%
